# Shown are actives, neighbours in structure and some others; about 4% of the full set was active somewhere.
# HIF-2a block = HIF-2a inhibition | actives 0.72% (n = 360,000) | inhibition, % at 18.8 µM | 786-0 RCC cells HIF-2a reporter, luciferase luminescence, overnight | AID 624352;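 active = inhibition of the luminescence signal of 40% or more relative to plate controls, in a single-dose primary screen at 18.75 µM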
# CF NFkB block = blocks PAF-induced NF-kB reporter in cystic fibrosis cells. KKLEB NF-kB-GFP reporter, GFP fluorescence overnight. inhibition, % at 5 µM. actives 0.86% (n = 360,000);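 active = at least 50% inhibition at 5 µM, scaled per plate between neutral and stimulator controls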;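 also: PAF is a Pseudomonas aeruginosa culture filtrate used as stimulus; plate controls were PAF-stimulated DMSO wells for no effect and unstimulated DMSO wells for full effect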
# KKLEB tox = reduces viability of KKLEB cystic fibrosis airway cells; KKLEB CF airway cells viability, ATPlite luminescence, overnight; stronger effect = lower value; cells stimulated with P. aeruginosa culture filtrate; activity change (cytotoxicity), % at 5 µM; actives 0.36% (n = 360,000); AID 602141;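 active = corrected activity change at or below -50% at 5 µM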
# Peg3 promoter = inhibitors of Peg3 promoter; HeLa PEG-Prom luciferase reporter, luminescence, overnight; inhibition, % at 20 µM; actives 1.7% (n = 360,000); AID 588405;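 active = inhibition of at least 50% at 20 µM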
# TROY NFkB inh = TROY signaling inhibition. Q293 LMP1-TROYcd NF-kB luciferase reporter, 4 h. inhibition, % at 10 µM. actives 0.98% (n = 360,000). AID 1347056;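 active = compounds whose plate-normalised and pattern-corrected inhibition of the luciferase reporter signal at the single screening dose is 50% or more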
# TWEAK-Fn14 inh = inhibitors of TWEAK-Fn14 interaction signaling | TWEAK-stimulated Fn14 reporter cells, luciferase luminescence, 8 h | inhibition, % at 10 µM | actives 2% (n = 360,000); in the data active = inhibition above about 50%
# * hit, by the source's call; . = no result given.
SMILES,HIF-2a block,CF NFkB block,KKLEB tox,Peg3 promoter,TROY NFkB inh,TWEAK-Fn14 inh
CN=c1scc(C)n1/N=C/c1ccc(O)cc1,-220,6,3,-251,59*,-7
Cc1ccc(C(=O)OCC(=O)N2CCCCCC2)c(O)c1,-68,10,4,-296,-42,-5
COc1cccc(OC)c1C(=O)Nc1ccc(C(=O)c2ccncc2)cc1,-10,15,8,-9,-7,5
COc1cccc(C(=O)Nc2ccc(NC(=O)C3CCCCC3)nc2)c1,-13,2,8,-18,-5,17
Cn1cnc(S(=O)(=O)N2CCCCC2c2cc(C(=O)NCc3ccc(Cl)c(Cl)c3)no2)c1 (stereo not drawn),18,9,-4,13,5,3
O=C(c1cc(-c2ccc(Cl)c(Cl)c2)on1)N1CCCCCC1,-262,-17,7,-371,-27,-19
COC(=O)[C@@H](NC(=O)Nc1ccc2c(c1)OCCO2)C(C)C,-1,4,0,9,29,-4
O=C(CSc1c(Cl)cccc1Cl)NC1CCCc2ccccc21 (stereo not drawn),21,-8,16,14,12,-5
O=[N+]([O-])c1ccccc1OCCOCCOc1cccc2cccnc12,-3,-17,-25,-8,87*,75*
COc1ccccc1-c1nnc(SCC(=O)N2CCCC2)o1,-42,-5,-3,-65,-15,41
O=C(N/N=C\c1ccccn1)C1COc2cc3ccccc3cc2O1 (stereo not drawn),8,16,-6,4,-11,73*
CCCCCCCCNS(=O)(=O)CCNCc1ccccc1OC,14,16,-6,48,8,-2
CCC(C)(C)NC(=O)C(c1ccc(OC)cc1)N(C(=O)CCC(=O)Nc1cc(C)on1)c1ccc(F)cc1 (stereo not drawn),8,11,5,17,7,30
Cc1c(Cl)cccc1NC(=S)NNc1ncc(C(F)(F)F)cc1Cl,-6,26,-25,54*,48,10
COc1ccc(S(=O)(=O)N2CCOC23CCN(S(=O)(=O)c2ccc(Cl)cc2)CC3)cc1,4,6,-1,1,-9,7
COc1ccc(OC)c(NC(=O)c2cccc(N3C(=O)C4C5C=CC(C6CC56)C4C3=O)c2)c1 (stereo not drawn),2,6,-8,30,25,53*
COCCn1c(C)cc(/C=C2/NC(=O)N(c3cccc(Cl)c3)C2=O)c1C,-14,23,-17,-216,81*,82*
CC(C)(C)C1CCC(OC(=O)c2ccncc2)CC1 (stereo not drawn),-21,3,-3,-21,-33,-29
CCC1CCCCN1C(=O)CCCOc1ccccc1 (stereo not drawn),-103,8,-6,-130,50*,50*
CCC(C(=O)N1CCc2ccccc2C1)n1nc(C)n2c(cc3occc32)c1=O (stereo not drawn),18,-4,10,19,.,81*
Cc1ccc(S(=O)(=O)Nc2ccccc2C(=O)Nc2nc(-c3ccc(F)cc3)cs2)cc1,9,49,-58*,41,75*,93*
COc1ccc(C2=Nn3c(nnc3-c3ccccc3F)SC2)cc1OCC1CC1,6,38,-44,53*,51*,13
CN(C)c1ccc(C=c2c3ccccc3n3c2c2c([n+]3C)CCCC2)cc1,93*,-139,7,102*,48,63*
CN(C)c1cc(Nc2ccc(O)cc2)c([N+](=O)[O-])c2nonc12,8,-4,0,-3,-8,-25
CCS(=O)(=O)c1ccc(C=NNc2nc3ccccc3o2)cc1,-232,-8,-2,-322,-55,-1
CNC(=O)CC1C(=O)N(c2ccc(OC)cc2)C(=S)N1NC(=O)c1cccc(F)c1 (stereo not drawn),2,6,-4,69*,84*,-7
